Measured values: PubChem BioAssay AID493209 (National Center for Advancing Translational Sciences (NCATS), 2011)
Calls of active or inactive are those of the source.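 How the source made its calls: active means compounds that raised 12-lipoxygenase product formation in the cuvette follow-up test, with a fitted potency; inactive means the rest, inconclusive results apart.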

Target: Polyunsaturated fatty acid lipoxygenase ALOX12 (Homo sapiens) (UniProt P18054)
Experiment: Activators of 12-hLO (12-human lipoxygenase): 12hLO Cuvette-Based Hit Validation Assay of Followup Compounds
Details: purified 12-hLO, cuvette UV 234 nm product formation
Experimental: The enzyme activity of 12-hLO was determined by a direct measurement of product formation by monitoring the absorbance at 234 nm in a 2 mL cuvette. IC50 values of inhibitors were obtained by measuring the enzymatic rate at a variety of concentrations (Carroll et al, Segraves et al). This assay was used to validate active or inconclusive putative activators identified in the primary screen (see related BioAssay AIDs). Assay Provider: Holman, T.R., University of California, Santa Cruz Screening Center PI: Austin, Christopher P. Screening Center: NIH Chemical Genomics Center
For control experiments, 2 mL of substrate buffer (10 uM arachidonic acid / 25 mM HEPES / 0.01% (v/v) Triton X-100, pH 8.0) was aliquoted in a cuvette with a magnetic stir bar. After equilibrium was ensured, an aliquot of inhibitor solvent was added (DMSO), and equilibrium was once again assured. The reaction was started by adding enzyme to the cuvette and the reaction was followed until completed. The inhibition experiments were performed as above, except the actual inhibitory compound was added instead of vehicle. To achieve an IC50, typically 5 concentrations of the inhibitor were studied. If the inhibitor concentration was constant, then five different reaction volumes were used. Step \ Parameter \ Value \ Description 1; UV-Vis; 234 nm; Equilibration 2; Reagent; 2 mL; Substrate buffer 3; UV-Vis; 234 nm; Equilibration 4; Reagent; varies; Compound 5; UV-Vis; 234 nm; Equilibration 6; Reagent; 50-200 nM; Enzyme 12-hLO 7; UV-Vis; 234 nm; Enzymatic reaction Step \ Notes 1; Blank cuvette to air. 2; 10 uM AA, 25 mM HEPES, 0.01% Triton X-100, pH 8. 3; No change in absorbance ensured. 4; Compound vehicle or compound in various concentrations depending on potency. 5; No change in absorbance ensured. 6; Enzyme concentration to achieve reaction rate between 0.02 and 0.04 AU/s. 7; Enzymatic reaction visualized until completion.

Polyunsaturated fatty acid lipoxygenase ALOX12 (Homo sapiens), sequence (P18054 whole entry, looked up): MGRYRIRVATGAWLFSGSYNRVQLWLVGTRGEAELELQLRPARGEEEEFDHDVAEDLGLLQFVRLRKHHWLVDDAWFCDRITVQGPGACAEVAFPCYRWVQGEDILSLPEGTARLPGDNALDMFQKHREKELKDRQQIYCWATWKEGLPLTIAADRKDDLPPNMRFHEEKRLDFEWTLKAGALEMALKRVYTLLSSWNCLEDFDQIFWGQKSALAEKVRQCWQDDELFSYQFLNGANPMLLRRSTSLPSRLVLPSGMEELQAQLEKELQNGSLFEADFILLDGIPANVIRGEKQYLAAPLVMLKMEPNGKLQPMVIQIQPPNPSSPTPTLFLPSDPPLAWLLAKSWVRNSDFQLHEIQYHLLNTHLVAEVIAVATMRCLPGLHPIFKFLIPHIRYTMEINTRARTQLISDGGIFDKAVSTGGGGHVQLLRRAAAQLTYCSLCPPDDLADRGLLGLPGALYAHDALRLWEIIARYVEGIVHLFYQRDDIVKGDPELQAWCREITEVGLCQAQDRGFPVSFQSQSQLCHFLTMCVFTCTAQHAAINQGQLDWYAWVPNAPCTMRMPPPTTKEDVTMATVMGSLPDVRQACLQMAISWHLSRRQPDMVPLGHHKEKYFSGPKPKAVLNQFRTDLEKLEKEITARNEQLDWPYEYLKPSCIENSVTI

SMILES	outcome	Potency
COc1ccc(NC2=NCC(Cc3ccc(Br)cc3)S2)cc1 (stereo not given)	inactive	
COc1cc(CNc2ccc(N3CCCC3)cc2)ccc1OCc1ccccc1	inactive	
Cc1ccc(NC(=O)Nc2cccs2)c(Cl)c1	inactive	
Oc1ccc(Cl)cc1-c1cc(-c2ccco2)[nH]n1	inactive	
Oc1ccccc1-c1cc(-c2ccc3c(c2)OCCO3)n[nH]1	inactive	
Cc1ccc(C(=O)/C=C/c2c[nH]c3ccccc23)cc1	inactive	
Oc1ccc(-c2csc(-c3ccccc3)n2)cc1O	inactive	
CCc1cc(-c2n[nH]c(C)c2Oc2ccc(C(C)C)cc2)c(O)cc1O	inactive	
Cc1ccc(S(=O)(=O)Nc2ccc(NC(=O)Nc3cccc(C(F)(F)F)c3)cc2)cc1	inactive	
COc1ccc(/C=C/c2nc(-c3ccccc3O)n[nH]2)cc1	inactive	
COc1cccc(-c2cnc(NCc3cc(Cl)ccc3O)n2C)c1	inactive	
Oc1ccc(-c2nc(-c3ccc(O)c(O)c3)cs2)cc1	inactive	
CC(Oc1ccc(Cl)cc1Cl)C(=O)NC1=NN(c2ccccc2)C(=O)C1 (stereo not given)	inactive	
O=C(Nc1nnc(-c2ccccn2)o1)c1ccc(Br)cc1	inactive	
CCc1ccc(S(=O)(=O)/N=C2/C=C(Sc3ncn[nH]3)C(=O)c3ccccc32)cc1	inactive	
Cc1cc(Cl)cc(Cl)c1OCC(=O)NCc1ccco1	inactive	
CCOc1ccc(-c2[nH]ncc2Oc2cccc(OC)c2)c(O)c1	inactive	
CCOC(=O)Cc1cc(=O)n(-c2nc3ccccc3s2)[nH]1	inactive	
Oc1ccccc1-c1cc(-c2cccc(F)c2)n[nH]1	inactive	
Cc1[nH]nc(-c2ccc(O)cc2O)c1Oc1ccccc1	inactive	

SMILES	outcome	Potency
Cc1cccnc1NCc1ccc(O)c2ncccc12		46.4 µM (active)
CCOC(=O)CNC(c1ccccc1)c1cc(Br)ccc1NC(=O)CCN1CCOCC1 (stereo not given)		70 µM (active)
Oc1ccc(CN2CCCc3ccccc32)c2cccnc12		43.6 µM (active)
O=C(Nc1nnc(C2=COCCO2)o1)c1ccc(Cl)cc1	inactive	
O=C(Nc1nnc(-c2ccc(Cl)cc2)o1)c1ccccc1Br	inactive	
c1ccc(-c2nc(NCc3cccnc3)c3oc4ccccc4c3n2)cc1	inactive	
CSc1ccc(S(=O)(=O)Nc2ccc(S(=O)(=O)Nc3ccc(C)cc3)cc2)cc1	inactive	
CCCOC(=O)c1ccc(Oc2cn[nH]c2-c2ccc(OC)cc2O)cc1	inactive	
COc1ccc(-c2n[nH]c(C(F)(F)F)c2-c2cc3ccccc3o2)c(O)c1	inactive	
COc1ccc(C(=O)Nc2cc(C(=O)c3ccccc3)c(C)oc2=O)cc1		61.6 µM (active)
CC(Oc1ccc(Cl)cc1Cl)C(=O)Nc1ccc(S(=O)(=O)Nc2cnc3ccccc3n2)cc1 (stereo not given)	inactive	
COc1cc(CNc2ccc(O)cc2)cc(Br)c1OCc1ccccc1F	inactive	
CSCCC(NC(=O)c1ccc(Cl)cc1)C(=O)OCC(=O)Nc1ccc(C#N)cc1 (stereo not given)	inactive	
COc1ccc(C(Nc2ccccn2)c2c(NC(=O)c3ccco3)sc(C)c2C)cc1 (stereo not given)	inactive	
Cc1[nH]nc(-c2ccc(O)cc2O)c1-c1ccc(Cl)cc1	inactive	
Oc1ccc(C2=Nn3c(nnc3-c3ccco3)SC2)cc1O	inactive	
COc1ccc(-c2[nH]ncc2-c2ccc(Cl)cc2)c(O)c1	inactive	
COc1cccc(CNc2ccc(S(=O)(=O)Nc3nccs3)cc2)c1O	inactive	
Cc1nc(N)sc1-c1csc(N(C)c2ccc(O)cc2)n1	inactive	
COc1ccc2nc(NC(=O)c3cccc(OCc4c(C)noc4C)c3)sc2c1	inactive	
